Assay outcomes: PubChem, several laboratories
GAA850 FXN act – FXN promoter activators, primary screen, cell-based, luciferase luminescence, HEK293 lucGAA850 | 360,000 tested, 0.56% active | activation, % at 6 µM | HEK293 lucGAA850 FXN promoter luciferase reporter, 24 h; percent of 10 µM SAHA response;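 active = activation above the average of all compounds screened plus 3 SD, cutoff fixed separately per campaign, cut at about 7.5% in these data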
Statin myotox sup – suppressors of statin myotoxicity in C2C12 myotubes, primary screen, cell-based, single point, plate reader; C2C12 myotubes + simvastatin, ATP luminescence, 48 h; scaled: DMSO 0, geranylgeraniol control 100; rescue of ATP level, % at 7.49 µM; 330,000 tested, 0.78% active;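 active = mean ATP rescue above about 67%, or every replicate alone reaching that limit, limit read from the data, passing the limit was not always enough; inconclusive = no clear call, values can overlap the other calls; inactive = mean under the limit and some replicate under it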;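 also: myotubes were challenged with 10 µM simvastatin during compound exposure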
MITF TRPM1 HTS – activators of MITF-driven TRPM1 promoter reporter, primary screen, cell-based, SK-MEL-5, luciferase, single point; 300,000 tested, 0.75% active; SK-MEL-5 TRPM1-promoter luciferase, 24 h; % of positive control, neutral wells = 0; activation, % at 12.5 µM;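 active = mean activation of at least 80% with every replicate also reaching 80%; inconclusive = mean reaches 80% but some replicate falls short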
esBAF inh – Bmi1 luciferase reporter increase in mESCs, primary screen, esBAF inhibitor project, mouse ES cells, Bmi1 luciferase knock-in, single point; reporter increase, % at 12.5 µM; 24 h; 100% = twice the neutral-well signal; 350,000 tested, 2% active; in the data active = activation above about 40%; inconclusive = no clear call, values can overlap the other calls;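 also: a rise in the Bmi1 reporter signal indicates esBAF inhibition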
Wnt bcat act – Wnt/beta-catenin pathway activators, primary screen, cell-based, plate reader, single point. Wnt/beta-catenin reporter cell assay, activator. activation, % at 9.35 µM. 300,000 tested, 1.2% active; in the data active = activation above about 30%, passing the limit was not always enough; inconclusive = no clear call, values can overlap the other calls
Hits are given with their value; . = inactive; ? = inconclusive; / = no result shown. Rows were chosen to be rich in hits. Some 3.3% of all compounds tested hit in one or more screens of this group.

SMILES | GAA850 FXN act | Statin myotox sup | MITF TRPM1 HTS | esBAF inh | Wnt bcat act
Cc1ccnc(NC(=O)c2ccc3c(c2)C(=O)N(CC2CCCO2)C3=O)c1 (stereo not given) | . | / | . | / | .
CC1CCN(c2ncnc3c2cnn3Cc2ccc(Cl)cc2)CC1 | . | 172 | . | . | .
CCOc1ccc(S(=O)(=O)NCc2csc(C)n2)cc1 | . | . | . | . | /
CC=Cc1ccc2n(c1=O)C[C@H]1[C@H](CO)[C@@H](C(=O)NCCc3ccccc3)N(CCC)[C@@H]21 (mixture of isomers) | / | . | / | . | /
COc1cccc(CC2CC(=O)N(CCc3ccc4c(c3)OCO4)C2=O)c1 (stereo not given) | . | . | . | . | /
COc1ccc(NC(=O)c2coc3ccccc23)cc1OC | . | . | 111.5 | 83.0 | /
O=C(Nc1sc2c(c1C(=O)O)CCCCC2)c1ccccc1 | . | / | . | / | .
O=c1c2ccccc2oc2cc(Br)ccc12 | . | . | . | 71 | .
CCOC(=O)c1c(SCC(=O)Nc2nccs2)nc(C)c(C)c1C | . | . | . | 50 | .
CC(=O)c1c(C(C)=O)c(C)n(Cc2ccc(Cl)cc2)c1C | . | 144 | . | . | .
CCN1[C@@H]2c3ccc(-c4cccc(OC)c4)c(=O)n3C[C@H]1[C@H](CO)[C@H]2C(=O)N(C)C | / | . | / | . | /
C[C@H](CO)N1C[C@H](C)[C@@H](CN(C)S(=O)(=O)c2cccs2)Oc2c(NS(=O)(=O)c3cn(C)cn3)cccc2C1=O | . | . | . | . | 47
CCn1c(C)nnc1SCC(=O)Nc1nccs1 | . | . | . | . | .
O=C(N/N=C/c1ccc(OC(=O)c2cccs2)cc1)c1ccccn1 | . | / | 99 | / | .
COc1ccc(OC)c(-c2cc(C(=O)NC3CCCC3)c3ccccc3n2)c1 | . | . | . | . | .
CC(=O)c1ccc(NC(=O)c2cccc(NC(=O)c3ccccc3)c2)cc1 | . | . | / | ? | .
COc1ccc2nc(NC(=O)c3ccoc3C)sc2c1 | . | . | . | . | .
O=[N+]([O-])c1ccc(NC(=S)N2CCCC2)cc1 | . | . | / | . | .
CC(=O)Nc1ccc(NC(=O)c2cccc3ccccc23)cc1 | . | . | . | . | .
O=C(C[C@@H]1CC[C@@H]2NC[C@H](O)COC[C@H]2O1)Nc1ccccc1 | / | . | / | . | /
Cn1c(-c2ccc(C(C)(C)C)cc2)n[nH]c1=S | . | . | . | 50 | /
COC(=O)C[C@@H]1CC[C@@H]2[C@@H](COc3ccc(NC(=O)Nc4cc(C)cc(C)c4)cc3C(=O)N2C)O1 | / | . | / | . | /
O=C(Nc1ccc(Br)cc1F)c1ccncc1 | . | . | . | . | /
C/C(=N\OC(=O)Nc1ccccc1)c1ccc(C)cc1 | . | / | 101 | / | .
Nc1ccc(C(=O)N/N=C/c2ccccc2)cc1 | . | / | 84 | / | .
SMILES | GAA850 FXN act | Statin myotox sup | MITF TRPM1 HTS | esBAF inh | Wnt bcat act
Cc1ccc(SCC(=O)Nc2nccs2)cc1 | . | / | . | 24 | .
COc1ccc(C2=NN(c3ccccc3)C(c3ccc(OC)c(OC)c3)C2)cc1 (stereo not given) | . | . | 84 | 47 | .
COc1ccc(-c2cnc3c(c2)C(=O)N([C@H](C)CO)C[C@@H](C)[C@H](CN(C)C(=O)C2CC2)O3)cc1 | / | . | / | . | /
C[C@@H]1CN([C@H](C)CO)C(=O)c2cccc(NC(=O)C3CCOCC3)c2O[C@@H]1CN(C)Cc1ccc(C(=O)Nc2ccccc2N)cc1 | / | 110 | / | . | /
Cc1ccc(-n2c(C)cc(C(=O)COC(=O)c3c(C)noc3C)c2C)cc1 | . | . | . | . | 51
CCCn1c(C)cc(C(=O)CN2C(=O)c3ccccc3C2=O)c1C | . | / | . | / | 43
CCCOc1ccc(-c2cnc(N)s2)cc1 | . | . | 88 | 76 | .
CCOC(=O)c1oc2ccccc2c1NC(=O)c1cccc(OC)c1 | . | . | . | . | .
C[C@H]1CN([C@@H](C)CO)C(=O)c2cccc(NC(=O)c3cnccn3)c2O[C@@H]1CN(C)C(=O)NC1CCCCC1 | / | . | / | . | /
CCn1c(-c2ccc(C(C)(C)C)cc2)n[nH]c1=S | . | . | . | . | /
Cn1c(SCC(=O)c2ccccc2)nnc1-c1cccnc1 | . | . | / | . | .
CO[C@H]1CN(C)C(=O)c2cc(NC(=O)Nc3ccccc3)ccc2OC[C@@H](C)NC[C@H]1C | / | . | / | . | /
CC(=O)Nc1ccc(Oc2ccc(-c3noc(C)n3)cc2)cc1 | . | . | . | . | /
COc1ccc(C(=O)Nc2cccc(-c3ccc(N4CCOCC4)nn3)c2)cc1 | . | . | 90 | 45 | .
Cc1ccc2nc(/C(C#N)=C/c3ccc(-c4ccccc4C(=O)O)o3)[nH]c2c1 | . | . | . | . | .
Cc1ccc(CN2CC(=O)N3[C@H]4c5cc(C)ccc5OC[C@@H]4[C@H](c4ccccc4)[C@]3(C)C2=O)cc1 | . | . | . | . | .
CC(C)C#Cc1cnc2c(c1)C(=O)N([C@H](C)CO)C[C@H](C)[C@H](CN(C)C(=O)Nc1ccc(F)cc1)O2 | / | . | / | . | /
COc1ccccc1S(=O)(=O)N(C)C[C@@H]1Oc2cc(C#CCC(C)C)ccc2S(=O)(=O)N([C@@H](C)CO)C[C@H]1C | / | . | / | . | /
C[C@@H]1CN([C@H](C)CO)S(=O)(=O)c2ccc(-c3cccc(F)c3)cc2O[C@H]1CN(C)S(=O)(=O)c1ccccc1 | / | . | / | . | /
CCC1CCc2c(sc(NC(=O)c3ccco3)c2C(N)=O)C1 (stereo not given) | . | . | / | 60 | 37
c1ccc(-n2ncc3c(N4CCC5(CC4)OCCO5)ncnc32)cc1 | . | . | 93 | 55 | /
C#CCOCCOCCOCCNc1nc(N2CCOCC2)nc(N2CCN(C(=O)CCCCCCCCCCNC(=O)[C@@H]([C@H](C)CC)n3cc(CCCCCN)nn3)CC2)n1 | . | 98.7 | . | . | .
Cc1ccc(C)c(S(=O)(=O)NC(C)C(=O)Nc2ccc(-c3nc4ccccc4s3)cc2)c1 (stereo not given) | . | . | . | 51.6 | .
O=C(Cn1cnc2c(nnn2-c2ccccc2)c1=O)N1CCOCC1 | . | . | . | . | .
CCc1ccc(C(=O)c2cncc(Br)c2)cc1 | . | . | . | 46 | .
COc1cc(SC)ccc1C(=O)NC1CCCCC1 | . | 81 | . | 54 | .
Cc1cc(S(=O)(=O)Nc2nc(CN3CCOCC3)nc3sc4c(c23)CCCC4)ccc1F | . | 121 | . | . | .
N#Cc1ccccc1OCC(=O)N1N=C(c2cccs2)CC1c1ccco1 (stereo not given) | . | . | . | 70 | .
